# The supplement of paper PMC11732987, “Enantioselective OTUD7B fragment discovery through chemoproteomics screening and high-throughput optimisation” (Communications Chemistry, 2025)
# A number with no mark means an inactive call.
# Experiments:
# Experiment in all cases: log2 ratio of Biotin-Ahx-Ub-VS probe labelling (fragment/DMSO); higher = less target engagement (more negative = stronger competition), active = hit call of the paper (q ≤ 0.05, log2 ratio ≤ -1)
# Details in all cases: compound concentration: 200 uM; treatment time: 3 h
# OTUD6B = target: T1, OTUD6B (UniProt Q8N6M0)
# T1 sequence (whole entry): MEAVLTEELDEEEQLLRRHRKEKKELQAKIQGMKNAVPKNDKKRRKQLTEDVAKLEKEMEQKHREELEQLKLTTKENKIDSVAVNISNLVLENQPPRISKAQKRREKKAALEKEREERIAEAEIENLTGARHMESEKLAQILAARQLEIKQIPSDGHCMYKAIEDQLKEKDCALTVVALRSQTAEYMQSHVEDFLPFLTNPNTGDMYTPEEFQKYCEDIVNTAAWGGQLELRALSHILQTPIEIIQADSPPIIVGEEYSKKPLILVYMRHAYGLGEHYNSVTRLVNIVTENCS
# How it was run: (§1)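 In triplicate, 495 µg of HEK293T lysate per sample was incubated with fragment at 200 µM or vehicle for 3 h. Biotin-Ahx-Ub-VS was then added to 0.5 µM final for 1 h, and labelled DUBs were captured with NeutrAvidin, digested with LysC and trypsin, and measured by diaPASEF LC-MS/MS. Data are average log2 fragment/vehicle ratios by unpaired t-test from global-median-normalised Spectronaut label-free quantities, restricted to proteins with ≥2 unique peptides.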
# OTUD7B = target: T2, OTUD7B (UniProt Q6GQQ9)
# T2 sequence (whole entry): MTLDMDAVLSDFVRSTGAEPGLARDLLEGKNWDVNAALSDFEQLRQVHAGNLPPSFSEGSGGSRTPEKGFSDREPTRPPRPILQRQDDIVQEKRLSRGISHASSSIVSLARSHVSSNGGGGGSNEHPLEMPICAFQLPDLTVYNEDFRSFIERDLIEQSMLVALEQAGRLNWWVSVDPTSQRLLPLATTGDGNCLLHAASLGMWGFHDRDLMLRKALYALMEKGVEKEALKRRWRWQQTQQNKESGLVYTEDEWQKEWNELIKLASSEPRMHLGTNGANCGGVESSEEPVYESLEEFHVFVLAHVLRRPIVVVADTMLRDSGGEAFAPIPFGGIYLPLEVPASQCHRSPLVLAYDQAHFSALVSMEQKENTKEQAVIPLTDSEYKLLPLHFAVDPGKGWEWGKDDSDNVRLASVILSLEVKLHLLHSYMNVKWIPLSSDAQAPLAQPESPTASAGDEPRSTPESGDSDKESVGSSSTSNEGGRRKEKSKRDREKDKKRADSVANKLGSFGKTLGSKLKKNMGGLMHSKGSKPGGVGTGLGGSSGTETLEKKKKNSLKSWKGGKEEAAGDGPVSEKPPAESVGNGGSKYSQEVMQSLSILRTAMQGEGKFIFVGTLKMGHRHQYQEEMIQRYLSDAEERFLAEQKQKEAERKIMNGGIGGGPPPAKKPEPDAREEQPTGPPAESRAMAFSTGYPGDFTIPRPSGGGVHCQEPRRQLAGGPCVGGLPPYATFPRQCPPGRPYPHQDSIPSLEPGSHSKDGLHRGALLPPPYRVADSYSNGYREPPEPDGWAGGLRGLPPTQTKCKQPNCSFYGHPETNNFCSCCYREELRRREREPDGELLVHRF
# How it was run: as §1
# PRPF8 = PRPF8 (UniProt Q6P2Q9)
# How it was run: as §1
# PSMD7 = target: T3, PSMD7 (UniProt P51665)
# T3 sequence (whole entry): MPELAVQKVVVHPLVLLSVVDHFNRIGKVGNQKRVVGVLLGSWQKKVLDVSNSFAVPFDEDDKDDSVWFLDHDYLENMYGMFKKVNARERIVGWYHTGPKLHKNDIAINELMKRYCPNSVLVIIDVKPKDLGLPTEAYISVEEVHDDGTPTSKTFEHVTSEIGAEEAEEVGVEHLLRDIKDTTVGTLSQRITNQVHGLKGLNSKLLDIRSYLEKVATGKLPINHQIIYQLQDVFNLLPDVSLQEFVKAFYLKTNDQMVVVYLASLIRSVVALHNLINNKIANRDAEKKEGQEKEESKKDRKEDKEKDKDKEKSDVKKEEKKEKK
# How it was run: as §1
# UCHL1 = UCHL1 (UniProt P09936)
# How it was run: as §1
# UCHL3 = target: T4, UCHL3 (UniProt P15374)
# T4 sequence (whole entry): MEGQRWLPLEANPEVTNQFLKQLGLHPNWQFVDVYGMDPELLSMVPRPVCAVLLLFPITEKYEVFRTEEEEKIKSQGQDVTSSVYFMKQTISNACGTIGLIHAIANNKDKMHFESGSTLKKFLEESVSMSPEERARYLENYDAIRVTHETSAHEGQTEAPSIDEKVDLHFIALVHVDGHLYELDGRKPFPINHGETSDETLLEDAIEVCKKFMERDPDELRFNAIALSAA
# How it was run: as §1
# UCHL5 = target: T5, UCHL5 (UniProt Q9Y5K5)
# T5 sequence (whole entry): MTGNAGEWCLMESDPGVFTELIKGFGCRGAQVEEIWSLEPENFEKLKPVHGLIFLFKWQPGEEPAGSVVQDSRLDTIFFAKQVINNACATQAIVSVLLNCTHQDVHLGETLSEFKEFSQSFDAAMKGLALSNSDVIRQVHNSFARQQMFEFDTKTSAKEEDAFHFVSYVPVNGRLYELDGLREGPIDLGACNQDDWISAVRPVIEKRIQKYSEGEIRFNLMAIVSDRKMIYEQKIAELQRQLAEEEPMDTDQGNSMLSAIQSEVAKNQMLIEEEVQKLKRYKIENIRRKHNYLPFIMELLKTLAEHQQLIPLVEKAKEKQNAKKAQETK
# How it was run: as §1
# USP10 = USP10 (UniProt Q14694)
# How it was run: as §1
# USP15 = target: T6, USP15 (UniProt Q9Y4E8)
# T6 sequence (whole entry): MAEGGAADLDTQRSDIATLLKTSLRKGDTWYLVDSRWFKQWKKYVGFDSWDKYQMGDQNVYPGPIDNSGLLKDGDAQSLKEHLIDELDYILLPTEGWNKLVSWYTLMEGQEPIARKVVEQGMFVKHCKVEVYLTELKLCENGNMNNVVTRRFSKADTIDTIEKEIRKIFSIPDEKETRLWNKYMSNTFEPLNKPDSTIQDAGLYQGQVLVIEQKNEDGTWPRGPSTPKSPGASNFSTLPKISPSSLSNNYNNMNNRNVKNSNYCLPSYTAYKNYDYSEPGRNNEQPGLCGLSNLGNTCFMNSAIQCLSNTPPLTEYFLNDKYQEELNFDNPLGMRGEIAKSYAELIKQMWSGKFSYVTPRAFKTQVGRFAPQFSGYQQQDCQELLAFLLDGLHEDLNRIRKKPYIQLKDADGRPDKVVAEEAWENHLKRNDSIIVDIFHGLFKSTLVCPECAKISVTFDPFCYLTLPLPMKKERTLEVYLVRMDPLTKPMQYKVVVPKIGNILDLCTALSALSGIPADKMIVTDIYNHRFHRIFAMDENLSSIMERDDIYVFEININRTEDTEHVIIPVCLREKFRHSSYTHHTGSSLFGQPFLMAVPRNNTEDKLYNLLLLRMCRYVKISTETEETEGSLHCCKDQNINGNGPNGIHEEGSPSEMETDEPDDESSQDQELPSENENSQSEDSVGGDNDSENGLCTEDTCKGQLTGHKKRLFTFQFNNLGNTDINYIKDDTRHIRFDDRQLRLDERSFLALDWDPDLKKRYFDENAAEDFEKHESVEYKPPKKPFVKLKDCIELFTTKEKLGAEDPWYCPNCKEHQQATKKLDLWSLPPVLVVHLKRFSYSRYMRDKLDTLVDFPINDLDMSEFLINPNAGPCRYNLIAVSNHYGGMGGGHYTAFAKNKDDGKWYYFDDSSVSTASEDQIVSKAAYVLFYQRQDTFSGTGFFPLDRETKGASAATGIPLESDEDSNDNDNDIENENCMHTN
# How it was run: as §1
# USP16 = USP16 (UniProt Q9Y5T5)
# How it was run: as §1
# Sequence of USP16 (Q9Y5T5 whole entry, looked up): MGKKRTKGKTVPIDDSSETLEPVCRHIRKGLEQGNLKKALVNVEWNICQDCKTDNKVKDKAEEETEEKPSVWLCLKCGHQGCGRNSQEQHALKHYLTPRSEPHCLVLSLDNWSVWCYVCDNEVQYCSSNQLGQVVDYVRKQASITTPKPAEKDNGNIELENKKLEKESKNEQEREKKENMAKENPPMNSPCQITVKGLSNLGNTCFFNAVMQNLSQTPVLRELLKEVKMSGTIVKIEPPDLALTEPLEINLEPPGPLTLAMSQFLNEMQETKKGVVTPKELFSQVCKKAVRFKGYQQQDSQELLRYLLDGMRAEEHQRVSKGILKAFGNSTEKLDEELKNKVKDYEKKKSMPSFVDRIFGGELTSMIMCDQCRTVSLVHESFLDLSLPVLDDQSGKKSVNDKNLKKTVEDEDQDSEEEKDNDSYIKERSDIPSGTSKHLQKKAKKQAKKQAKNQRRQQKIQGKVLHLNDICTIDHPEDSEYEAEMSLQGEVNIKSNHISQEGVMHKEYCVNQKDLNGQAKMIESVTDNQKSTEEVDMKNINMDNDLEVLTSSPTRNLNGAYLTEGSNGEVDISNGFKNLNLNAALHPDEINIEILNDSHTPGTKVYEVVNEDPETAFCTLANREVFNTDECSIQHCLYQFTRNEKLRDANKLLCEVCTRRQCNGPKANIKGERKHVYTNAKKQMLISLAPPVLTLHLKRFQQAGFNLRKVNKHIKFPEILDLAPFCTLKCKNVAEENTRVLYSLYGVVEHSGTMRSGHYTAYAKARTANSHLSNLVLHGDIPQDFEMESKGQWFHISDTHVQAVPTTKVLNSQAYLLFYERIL
# Sequence of USP10 (Q14694 whole entry): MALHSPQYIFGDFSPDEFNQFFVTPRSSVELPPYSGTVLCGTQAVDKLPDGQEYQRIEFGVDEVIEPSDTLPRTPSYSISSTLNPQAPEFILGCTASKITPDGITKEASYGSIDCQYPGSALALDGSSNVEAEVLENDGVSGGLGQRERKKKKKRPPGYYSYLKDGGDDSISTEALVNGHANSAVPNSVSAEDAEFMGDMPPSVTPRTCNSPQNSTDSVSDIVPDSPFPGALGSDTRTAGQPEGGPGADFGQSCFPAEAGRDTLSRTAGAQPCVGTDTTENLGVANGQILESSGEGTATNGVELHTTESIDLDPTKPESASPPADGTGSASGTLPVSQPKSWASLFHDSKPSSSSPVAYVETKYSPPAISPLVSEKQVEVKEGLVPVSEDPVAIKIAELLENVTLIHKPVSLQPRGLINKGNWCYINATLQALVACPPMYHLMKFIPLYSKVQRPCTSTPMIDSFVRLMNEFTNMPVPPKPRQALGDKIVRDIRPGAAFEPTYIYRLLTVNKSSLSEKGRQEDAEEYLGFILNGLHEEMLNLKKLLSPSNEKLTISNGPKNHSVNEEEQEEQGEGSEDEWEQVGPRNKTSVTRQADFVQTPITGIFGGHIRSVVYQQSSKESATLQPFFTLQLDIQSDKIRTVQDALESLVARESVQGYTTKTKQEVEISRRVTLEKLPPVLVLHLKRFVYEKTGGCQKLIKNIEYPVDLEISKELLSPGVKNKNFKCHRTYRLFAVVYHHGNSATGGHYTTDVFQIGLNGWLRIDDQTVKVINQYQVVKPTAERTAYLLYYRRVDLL
# Sequence of UCHL1 (P09936 whole entry, looked up): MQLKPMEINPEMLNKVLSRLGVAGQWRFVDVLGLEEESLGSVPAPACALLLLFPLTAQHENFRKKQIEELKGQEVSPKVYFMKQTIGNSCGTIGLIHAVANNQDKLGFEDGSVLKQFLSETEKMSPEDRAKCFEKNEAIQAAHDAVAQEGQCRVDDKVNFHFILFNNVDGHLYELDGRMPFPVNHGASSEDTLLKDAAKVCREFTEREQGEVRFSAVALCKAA
smiles,measurement,setting,value
O=C(CCl)N1CCN(C(=O)Nc2ccccc2)CC1,log2 ratio of Biotin-Ahx-Ub-VS probe labelling,OTUD6B,0.0713
same,log2 ratio of Biotin-Ahx-Ub-VS probe labelling,OTUD7B,-0.112
same,log2 ratio of Biotin-Ahx-Ub-VS probe labelling,PRPF8,-0.00577
same,log2 ratio of Biotin-Ahx-Ub-VS probe labelling,PSMD7,0.0846
same,log2 ratio of Biotin-Ahx-Ub-VS probe labelling,UCHL1,-1.33 (active)
same,log2 ratio of Biotin-Ahx-Ub-VS probe labelling,UCHL3,-0.441
same,log2 ratio of Biotin-Ahx-Ub-VS probe labelling,UCHL5,0.033
same,log2 ratio of Biotin-Ahx-Ub-VS probe labelling,USP10,-0.135
same,log2 ratio of Biotin-Ahx-Ub-VS probe labelling,USP15,-0.101
same,log2 ratio of Biotin-Ahx-Ub-VS probe labelling,USP16,0.0643
